# TIM10 inh: inhibits growth of TIM10 yeast strain; AID 463195; 330,000 tested, 1.4% active; inhibition, % at 10 µM; S. cerevisiae TIM10 strain growth, BacTiter-Glo luminescence, 24 h;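 active = inhibition of 40% or more at the single tested concentration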;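 also: wild-type TIM10 isogenic control strain grown at permissive 25 °C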
# SKKanGAS inh: inhibitors of SKKanGAS S. pyogenes growth in kanamycin (SK-promoter or general growth effect) | inhibition, % at 7.5 µM | AID 1662 | 300,000 tested, 1.3% active | BacTiter-Glo, 6 h;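 active = mean replicate score, as percent of positive control median, at least 50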;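 also: strain carries kanamycin resistance gene driven by streptokinase promoter and grows in 40 µg/ml kanamycin; loss of luminescence reflects streptokinase promoter inhibition or plain growth inhibition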
# tim23-1 inh: tim23-1 yeast growth inhibition; S. cerevisiae tim23-1 growth, BacTiter-Glo luminescence, 24 h; inhibition, % at 20 µM; 330,000 tested, 1.3% active; AID 463212;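 active = growth inhibition of the mutant yeast at or above 50%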;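 also: temperature-sensitive mutant grown at 25 °C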
# PfHsp90 yeast 2: inhibits growth of yeast expressing Plasmodium falciparum Hsp90 | S. cerevisiae expressing PfHsp90, BacTiter-Glo ATP, 48 h; yeast lacking PDR1 and PDR3 efflux regulators | 310,000 tested, 0.32% active | inhibition, % at 9.4 µM | AID 504621;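 active = every replicate shows inhibition above about 80%, whatever the replicate mean, limit read from the data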
# tim10-1 inh: inhibits growth of tim10-1 mutant yeast | S. cerevisiae tim10-1 ts strain growth, BacTiter-Glo, 24 h | inhibition, % at 20 µM | 330,000 tested, 2.2% active | AID 463190;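 active = inhibition of at least 40%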;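 also: mutant grown at 25 °C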
# V-ATPase pH: alters yeast V-ATPase proton transport; S. cerevisiae, pHLuorin cytosolic pH fluorescence; response, % at 10 µM; 350,000 tested, 0.37% active; in the data active = response mostly above about 7.3%, no sharp cut-off; inactive = mostly below about 5.4%; also: actives read high
# tim10-1 conf: tim10-1 yeast growth inhibition, confirmed; inhibition, % at 20 µM; 7,400 tested, 56% active; S. cerevisiae tim10-1 ts strain growth, BacTiter-Glo, 24 h; shares compounds with tim10-1 inh;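 active = inhibition of yeast growth at or above a set limit in either of two repeat tests at 20 µM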;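 also: tim10-1 mutant grown at permissive 25 °C to find synthetic lethal compounds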
# A number is an active result; i = inactive; nt = no result shown. Sampled rows, rich in hits. Any-hit rate of the full collection: about 4.6%.
SMILES,TIM10 inh,SKKanGAS inh,tim23-1 inh,PfHsp90 yeast 2,tim10-1 inh,V-ATPase pH,tim10-1 conf
O=C(/C=C\c1ccccc1)Oc1cccc2cccnc12,i,i,i,i,i,i,nt
CCc1nnc(N/N=C/c2ccc(N3CCC(C)CC3)c([N+](=O)[O-])c2)n1N,i,i,i,i,48,16,42
O=C(CN1C(=O)NC2(CCCC2)C1=O)OCCOc1ccc(Br)cc1,i,i,i,i,i,i,nt
COC(=O)c1ccc(N=Nc2ccccc2)cc1,i,i,i,nt,i,i,nt
CCC(Oc1ccccc1)C(=O)Nc1ncc([N+](=O)[O-])s1 (stereo not drawn),i,i,i,i,42,i,55
COC(=O)N1C(=O)[C@@](c2ccccc2)(C2CCCCC2)N1C(=O)OC,i,i,i,i,50,i,45
CN(C)CCCN(C(=O)c1ccc(S(=O)(=O)N2CCc3ccccc32)cc1)c1nc2ccc(F)cc2s1,i,i,i,i,i,i,i
CCc1ccc(-c2cc3c(=O)n(CC(=O)NCCCN4CCC(Cc5ccccc5)CC4)nc(C)n3n2)cc1,i,i,i,i,53,i,i
CCC(=O)Nc1cc2c3c(c1)CCC(=O)N3CCC2,i,i,i,i,i,i,nt
Cn1c2ccccc2c(=O)c2ccc(C#CC3(O)CCCCC3)cc21,i,63,i,i,47,i,34
O=C(c1ccco1)N1N=C(c2cccs2)CC1c1ccco1 (stereo not drawn),i,i,i,i,41,i,i
Clc1ccccc1-c1nn2c(-c3ccccn3)nnc2s1,i,i,i,nt,40,i,40
S=c1[nH]nc(COc2ccccc2)n1/N=C/c1ccncc1,i,i,i,i,i,i,nt
CCOC(=O)c1cnc(Nc2nc3ccccc3o2)nc1CSc1nnc(C)s1,i,i,i,i,50,i,i
CNC(=O)c1nnsc1S(=O)(=O)c1ccc(Cl)cc1,i,i,i,i,58,i,47
Cc1cc2n(n1)SC(Nc1ccc(F)cc1)N2 (stereo not drawn),i,i,i,i,i,i,nt
Cn1cccc1Cc1nnc(SCC(=O)Nc2ccc(F)cc2)n1CCc1ccccc1,i,i,i,i,41.9,i,i
CCNC(=S)N/N=C/c1cccc(/C=N/NC(=S)NCC)c1,i,i,i,i,i,i,nt
Clc1ccc(Cn2cccn2)cn1,i,i,i,nt,i,i,nt
CC1Cc2ccccc2N1C(=O)CCn1c(=O)sc2ccccc21 (stereo not drawn),i,i,i,i,i,i,nt
Cc1coc2c1C(=O)C(=O)c1c-2ccc2c(C)cccc12,i,73,i,i,51,i,i
O=C(Nc1ccc(C(F)(F)F)cc1)C1CCN(c2cnccn2)CC1,i,i,i,i,41,i,i
CCNC(=S)N/N=C/c1c(Cl)cccc1Cl,i,i,i,i,41,i,i
CCCC(O)(c1ccccc1)C(CN1CCOCC1)c1ccccc1 (stereo not drawn),i,i,i,i,41,i,i
Cc1cc(-c2ccc(C)c(S(=O)(=O)NCc3ccc(Br)cc3)c2)on1,i,i,i,i,43,i,i
SMILES,TIM10 inh,SKKanGAS inh,tim23-1 inh,PfHsp90 yeast 2,tim10-1 inh,V-ATPase pH,tim10-1 conf
Cc1cc(NC(=O)c2sccc2C)n(-c2nc3ccccc3[nH]2)n1,i,63,i,i,49,i,i
CCOC(=O)C1(Cc2ccc(Cl)cc2)CCN(Cc2nccn2CC)CC1,i,i,i,i,i,i,nt
CC1Cc2ccccc2N1C(=O)CSc1nnnn1Cc1ccccc1 (stereo not drawn),i,i,i,i,60,i,45
CCOC(=O)C1(CC)NC(c2ccc(OC)cc2OC)C2C(=O)N(C)C(=O)C21 (stereo not drawn),i,i,i,nt,i,i,nt
COc1cc(C(=O)NCCCNC(=O)c2cc(OC)c(OC)c(OC)c2)cc(OC)c1OC,i,i,i,nt,i,i,nt
O=C(Nc1cccc(Cl)c1)Nc1cccc(Cl)c1,i,i,i,i,i,i,nt
O=C1/C(=C/c2cccnc2)SC(=S)N1N1CCOCC1,i,i,i,i,51.6,i,40.1
C/C(CCc1oc2ccc(Cl)cc2c1-c1ccc(C)o1)=N\O,i,i,i,i,42,i,43

# High-throughput results as filed in PubChem BioAssay.
